# uPA generation: blocks generation of uPA at the cell surface; Potency, µM (top dose mostly 38.3 µM), for inactives: at the top dose activity change, negative = inhibition, most hits filed as inhibitors; 330,000 compounds, 0.31% hits; cell surface uPA generation assay, qHTS; AID 540303; active = well fitted inhibition curve with a large enough effect; inconclusive = small, poorly fitted or top-dose-only effect; inactive = no such curve, though single readings can be large or run the other way; tested in mouse RAW 264.7 cells; also: potency is read from the fitted curve at half-maximal effect; nearly all actives have a fitted effect of over 55% in size
# TDP1 cell CPT: DT40-hTDP1 cell growth loss with CPT. Potency, µM (titrated, usually from 46.2 µM), for the others: at the top dose activity change, negative = growth inhibition, usual class: inhibitors. 420,000 compounds, 12% hits. chicken DT40 Tdp1-/-;hTDP1 cells + 20 nM CPT, ATP luminescence, 48 h; also: potency is read from the fitted curve at half-maximal effect; nearly all actives have a fitted effect of over 55% in size
#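 Chicken DT40 Tdp1-/- cells stably complemented with human TDP1 were seeded at 400 cells/well in medium containing 20 nM camptothecin, exposed to pin-transferred compounds, and grown at 37 °C for at least 48 hr. Viability was read as ATP luminescence.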
# HT1080 IDH1KD tx: toxicity to HT-1080 IDH1 knockdown cells (counter line). 360,000 compounds, 2% hits. AID 686971. Potency, µM (series often up to 46.1 µM), inactives show at the top dose activity, negative = toxicity, actives largely listed as cytotoxic. HT-1080 IDH1 knockdown viability, ATP luminescence, 48 h;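 also: potency is read from the fitted curve at half-maximal effect; 0% = DMSO wells and -100% = cell-free medium wells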
#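 Viability of IDH1-knockdown HT-1080 fibrosarcoma cells was assessed by CellTiter-Glo after 48 h at 37 °C with titrated compound; concentration-effect curves were classified by fit quality and response size.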
# TDP1 cell noCPT: qHTS for Inhibitors of human tyrosyl-DNA phosphodiesterase 1 (TDP1): qHTS in cells in absence of CPT; Potency, µM (highest dose often 46.2 µM), for inactives: top-dose activity change, negative = growth inhibition, actives largely listed as inhibitors; AID 686978, 2013; 420,000 compounds, 15% hits; DT40 Tdp1-/- hTDP1 cells, no CPT, ATP luminescence, 48 h; also: potency is read from the fitted curve at half-maximal effect; nearly all actives have a fitted effect of over 55% in size
#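 Growth of hTDP1-complemented DT40 Tdp1-knockout cells is measured by ATP luminescence after at least 48 hr compound exposure at 37 °C, with DMSO substituting for the 20 nM CPT used in the parallel screen.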
# IL-1B inflam inh: inflammasome signaling inhibition, IL-1 beta readout | AID 743279 | activity change, % at 57.5 µM | THP-1 LPS/ATP IL-1B secretion, AlphaLISA, 16 h; active compounds read low | 360,000 compounds, 4.7% hits; in the data active = activity change below about -50%; inconclusive = mostly about -30% to -49%
#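 THP-1 cells pretreated 1 hr with compounds (up to 57.5 uM final), then stimulated with LPS (250 ng/mL final) plus ATP (1.25 mM final); secreted IL-1B measured by AlphaLISA after 16 hr, decreased signal indicating inhibition.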
# HT1080NT lethal: kills 2HG-producing HT-1080-NT fibrosarcoma cells; HT-1080-NT fibrosarcoma viability, CellTiter-Glo ATP luminescence, 48 h; Potency, µM (doses to about 46.1 µM), without a hit: at the highest dose activity, negative = less viability, usual class: cytotoxic; 360,000 compounds, 1.6% hits;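 also: NT is the 2HG producing partner of a matched IDH1 knockdown line; potency is read from the fitted curve at half-maximal effect; 0% = DMSO-treated cells and -100% = media-only wells without cells; nearly all actives have a fitted effect of over 55% in size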
#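 Fibrosarcoma NT cells, 750 per well in 5% FBS RPMI, were exposed to compound for 48 hours. Viability: CellTiter-Glo luminescence.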
# * hit, by the source's call; ? = inconclusive; · = no result shown; ! = not active in a repeat; [ ] = dose if it differs, or a comment. Rows were chosen to be rich in hits. Some 19% of all compounds tested hit in one or more screens of this group. Unless noted, calls follow the shape of the dose curve; as a rule, active = well fitted curve in the direction sought with a large enough effect; inconclusive = small, poorly fitted or top-dose-only effect, or another doubt; inactive = no such curve, though single readings can be large; an effect the other way counts as inactive or inconclusive. Unless noted, % is scaled to controls: 0 for no effect and ±100 for the full control effect.
SMILES,uPA generation,TDP1 cell CPT,HT1080 IDH1KD tx,TDP1 cell noCPT,IL-1B inflam inh,HT1080NT lethal
Cc1cc2nc(-c3ccc(C#N)cc3)c(Cc3cccc(F)c3)n2c(C)c1Br,·,18µM*,-28%,15µM*,-16,-22%
CCOc1ccc(S(=O)(=O)N(CC(=O)N2CCc3ccccc32)Cc2ccco2)cc1,6%,18µM*,-13%,?,-18,1%
O=C(CN(C(=O)CCC(=O)Nc1ccccn1)C1CCCC1)NCc1ccc(F)cc1,5%,2%,4%,0%,32,10%
CCn1c(SC(C)C(=O)OC)nnc1-c1c[nH]c2ccccc12 (centres undefined),3%,?,1%,23µM*,?,-2%
COc1cccc(-c2ccnc(-n3ncc(C(=O)NCC4(N5CCCCC5)CCCC4)c3C)n2)c1,·,10%[9.04 µM],·,-17%,·,·
CCOC(=O)c1c(C)[nH]c(C)c1C(=O)COC(=O)[C@@H]1CCCN1S(=O)(=O)c1ccc(Cl)cc1,·,15µM*,9%,13µM*,-5,-3%[9.24 µM]
C[C@@H]1CCCCO[C@@H](CN(C)Cc2ccc(Cl)c(Cl)c2)[C@@H](C)CN([C@H](C)CO)C(=O)c2cc(NC(=O)CCC(F)(F)F)ccc2O1,·,8.2µM*,?,10µM*,-5,?
c1cc[n+](CCCC[n+]2ccccc2)cc1,16%,3%,6%,9%,11,0%
O=C(c1ccc(S(=O)(=O)Cc2ccccc2Cl)c([N+](=O)[O-])c1)N1CCN(c2ccccn2)CC1,?,3.7µM*,?,7.3µM*,-103*,?
O=C1Nc2ccc(S(=O)(=O)N3CCCC3)c3ccc(S(=O)(=O)N4CCCC4)c1c23,3%,8.2µM*,-26%,?,-4,-12%[9.24 µM]
Cc1ccc(NC(=O)Cn2c(=O)n(CC3CCCO3)c(=O)c3ccccc32)cc1 (centres undefined),·,-26%,·,-24%,·,·
Cc1n[nH]c(=O)nc1N/N=C/c1ccc(O)c([N+](=O)[O-])c1,-7%,-12%,-13%,?,0,-4%
CCCOc1ccc(C2C(=O)N(C3CCCCCC3)CC(=O)N2CCC)cc1OC (centres undefined),·,23µM*,·,?,·,·
O=C(NCCCc1ccccc1)c1cncc(Br)c1,-11%,-3%,0%,1%,-6,-18%
Cc1cccc(C)c1NC(=O)CSc1ncc2c(n1)-c1ccc(Cl)cc1N(Cc1ccccc1)S2(=O)=O,·,?,·,16µM*,·,·
O=C1Nc2ccc(I)cc2/C1=C/c1cc(Br)c(O)c(Br)c1,·,13µM*,·,?,·,·
CCCCOc1ccccc1C(=O)N(Cc1ccco1)C1CCS(=O)(=O)C1 (centres undefined),1%,5%,18%,-6%,18,2%
O=C(/C=C/c1cccc(Cl)c1)Nn1c(-c2cccs2)nc2ccccc2c1=O,-7%,-1%,0%,-26%,-55*,-4%
CCc1ccc(NC(=O)Cn2cnc([N+](=O)[O-])c2)cc1,19%,7%,6%,?,67,3%
COc1ccc(-c2nnc(-c3ccccc3)o2)cc1OC,?,-22%,16%,?,?,2%
CCN(CC)Cc1c(C(=O)N/N=C/c2ccccn2)nnn1-c1nonc1N,1%,6%,-2%,5%,37,0%
COCCNC(=S)Nc1ccc2nc(N3CCN(C)CC3)cc(C)c2c1,1%,-12%,-3%,?,15,0%
O=C(c1ccc(NC(=O)C(c2ccccc2)c2ccccc2)cc1)c1ccc(C(=O)O)c(C(=O)O)c1,-1%,9%,11%,-11%,8,18%
CC(C)Cn1c(N)c(C(=O)COC(=O)c2cccc(F)c2)c(=O)n(C)c1=O,-5%,?,-6%,?,9,-1%
Cc1nc(C(Cl)(Cl)Cl)nc2[nH]ccc(=O)c12,-10%,?,?,16µM*,133,-14%
SMILES,uPA generation,TDP1 cell CPT,HT1080 IDH1KD tx,TDP1 cell noCPT,IL-1B inflam inh,HT1080NT lethal
CCOc1ccc(/C=C(\C)C(=O)c2c(C)cc(C)[nH]c2=O)cc1,-20%,-4%,0%,3%,-16,4%
COc1cc(C(=O)Nc2ccc3nc(SCc4ccccc4)sc3c2)cc(OC)c1OC,·,13µM*,·,15µM*,·,·
COc1cc2c(cc1OC)C(=O)N(C)CC2,-7%,-8%,-4%,-27%,-4,2%
O=C(NCc1cccnc1)C12CC3CC(CC(Cl)(C3)C1)C2,-3%,-12%,11%,24%,24,-3%
CC(=O)Nc1ccc(-c2ccc(NC(C)=O)cc2)cc1,2%,3%,-9%,15%,-4,-13%
COc1ccc(C2C=C(c3ccccc3)Nc3nc(NC(=O)/C=C/c4ccccc4)nn32)cc1 (centres undefined),·,9.2µM*,·,7.3µM*,·,·
COc1ccc(N2CCc3c(C)nc4c(OC)cc(OC)cc4c32)cc1,-7%,23µM*,23µM*,15µM*,·,?
Cc1cc2nc(-c3cccc(Cl)c3)c(Cc3ccsc3)n2c(C)c1Br,·,?,-18%,?,26,-16%
COc1ccc(C(=O)CSC#N)cc1OC,-14%,3.3µM*,21µM*,2.9µM*,?,?
O=S(=O)(NCc1ccccc1Cl)c1cccs1,-1%,4%,12%,-3%,1,13%
Cc1cc2nc(C3CCCCC3)c(Cc3cccc(F)c3)n2c(C)c1Br,·,16µM*,-28%,?,12,-27%
COc1ccc(C(=O)CCC(=O)N2CCN(c3ccc(C)cc3)C(C)C2)cc1 (centres undefined),-3%,?,-1%,23µM*,?,0%
COc1ccc(CNC(=O)c2c3c(nc4ccccc24)C(=O)N(C2CCCCC2)C3)cc1,·,12µM*,·,15µM*,·,·
Cc1ccc2nc3c(cc(C#N)c(=O)n3-c3nnc(SCc4ccccc4)s3)c(=O)n2c1,·,-24%,·,-17%,·,·
Cc1cccc(OCC(=O)Nc2nonc2-c2ccc(Br)cc2)c1C,·,18µM*,·,?,·,·
CN(C)c1ccc(-c2ccc(CCO)cc2)cc1,·,-16%,·,-19%,·,·
CCOc1cc(C(=O)NCCc2csc(-c3ccc(C)cc3)n2)cc(OCC)c1OCC,·,?,·,16µM*,·,·
CCOC(=O)c1nnc(-c2ccccc2)o1,0%,-11%,9%,7%,0,19%

# Bioassay records (PubChem BioAssay)
